Screening results deposited in PubChem BioAssay by The Scripps Research Institute Molecular Screening Center.
FBW7 activator = FBW7 E3 ligase activators, primary screen, biochemical, AlphaScreen, human. AID 1259310, 2017. F-box/WD repeat-containing protein 7 (Homo sapiens), Q969H0. normalized activity (activation), % at 26.1 µM. 650,000 tested, 0.13% active. AlphaScreen FBW7–phospho-cyclin E peptide binding, activator screen; in the data active = normalized activity above about 1.9%;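 note: purified mutant Fbw7 with reduced substrate affinity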
MITF inh = MITF inhibitors, primary screen, biochemical, AlphaScreen, human | Microphthalmia-associated transcription factor (Homo sapiens), O75030 | inhibition, % at 2.6 µM | 650,000 tested, 0.91% active | AlphaScreen MITF homodimerization, bead proximity signal; in the data active = inhibition above about 50%;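 note: 0% = vehicle wells with protein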
Target sequence (O75030 whole entry, looked up): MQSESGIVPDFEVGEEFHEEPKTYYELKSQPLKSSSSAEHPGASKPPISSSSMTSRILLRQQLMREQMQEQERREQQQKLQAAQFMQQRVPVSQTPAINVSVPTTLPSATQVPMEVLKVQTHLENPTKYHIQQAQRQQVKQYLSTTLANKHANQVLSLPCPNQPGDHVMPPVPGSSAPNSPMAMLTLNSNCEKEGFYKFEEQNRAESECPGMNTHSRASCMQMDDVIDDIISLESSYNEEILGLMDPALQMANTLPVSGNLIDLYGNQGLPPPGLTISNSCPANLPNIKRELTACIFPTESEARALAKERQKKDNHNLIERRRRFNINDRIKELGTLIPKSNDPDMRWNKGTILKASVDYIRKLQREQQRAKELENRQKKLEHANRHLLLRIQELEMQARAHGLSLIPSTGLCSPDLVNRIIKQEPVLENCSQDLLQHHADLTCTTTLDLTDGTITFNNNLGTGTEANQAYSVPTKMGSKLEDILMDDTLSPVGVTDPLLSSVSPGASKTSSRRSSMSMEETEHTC
TEAD-YAP inh = TEAD-YAP interaction inhibition, primary screen, TEAD-YAP interaction inhibitor project, luminescence, HEK-TIYL cells; TEAD-Gal4/YAP UAS-luciferase luminescence; inhibition, % at 9.12 µM; 640,000 tested, 1.4% active; AID 1259422, 2018; in the data active = inhibition above about 32%;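 note: 0% = median of test compound wells and 100% = reference inhibitor wells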
GPR151 activ = activators of human GPR151, primary screen, cell-based, PathHunter beta-arrestin, luminescence | G-protein coupled receptor 151 (Homo sapiens), Q8TDV0 | PathHunter beta-arrestin GPR151 cells | activation, % at 11.2 µM | 650,000 tested, 1% active; in the data active = activation above about 4.9%;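 note: 0% = median of compound wells and 100% = cells with positive control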
The depositor's hits bear a star. Hits are enriched below; roughly 3.4% of the tested compounds scored in any of these assays.

SMILES	FBW7 activator	MITF inh	TEAD-YAP inh	GPR151 activ
COc1ccc2nc(C)cc(Nc3ccc(N4CCN(C)CC4)cc3)c2c1	0	4	77*	-1
CC(Cc1ccco1)NC(=O)c1cc2ccccc2oc1=O (centres undefined)	3.0*	-6	-21	0
C[n+]1ccccc1/C=C/C1=C(c2ccccc2)Oc2ccccc2O1	0	0	83*	2
CCOc1ccc(-c2nnc(SCC(=O)Nc3ccccc3CC)nc2-c2ccc(OCC)c(OC)c2)cc1OC	0	11	5	1
COc1ccccc1C(=O)Nc1cccc(N2CCC(NCCSC)CC2)c1	0	12	47*	-1
CC1=CSC2=NC(=O)/C(=C/c3cc(C)n(-c4ccccc4F)c3C)C(=N)N12	0	29	52*	0
CC(=O)Nc1ccc(Nc2nc(Nc3nccc4ccccc34)ncc2C)cc1	0	3	8	0
COc1ccc(C(=O)NC(=S)Nc2cccc(C(=O)O)c2)cc1	0	-1	61*	2
COc1ccccc1OCC(=O)NC1CCCCCC1	0	-21	-53	0
CC(C)c1ccc(/C=C2\C(=O)ON=C2c2ccccc2)cc1	0	57*	-3	0
CCCCSc1nnc(-c2ccc3c(c2)OCO3)n1C	2.1*	13	-71	0
Cc1cc(Nc2c(C)cccc2C)n2ncnc2n1	0	0	-5	-1
CCCCN(C(=O)NC(=O)Nc1ccccc1OCC)S(=O)(=O)c1ccc(C)cc1	0	9	-1	0
Oc1ccc(Nc2nc3nonc3nc2Nc2ccccc2)cc1	0	20	-8	-2
O=C(CCc1ccccc1)N1CCN(c2nccn2-c2cccc(Cl)c2)CC1	0	6	7	1
COc1ccccc1NC(=O)CC(NCCCN1CCOCC1)C(=O)O (centres undefined)	1	14	-9	-1
CCc1cc(NCCCn2ccnc2)n2nc3nc(C)cc(C)c3c2n1	0	6	-5	-2
Cc1[nH]c2ccccc2c1C(=O)CN(C)C	0	-9	-10	-1
CC(C)CCNC(=O)CN(C(=O)c1snc(C(N)=O)c1N)c1ccccc1F	2.1*	2	0	1
COc1ccccc1NC(=O)Cn1cnc2sc(C(=O)Nc3ccc(C(F)(F)F)cc3)c(C)c2c1=O	2.2*	6	-6	0
O=C(Nc1cc(C(=O)N2CCCC2)ccc1N1CC2CC(C1)c1cccc(=O)n1C2)c1ccc(F)cc1 (centres undefined)	0	4	13	1
O=C(NCCn1ncc2c(N3CCN(c4ccccc4)CC3)ncnc21)c1ccccc1F	0	-12	48*	0
CC(C)c1nc2c(-c3cn[nH]c3)cccc2c(=O)[nH]1	0	13	32*	-1
Cc1ccc(NC(=O)c2sc3cc(C)ccc3c2Cl)cc1	0	-8	-37	1
CCC(Sc1nc2n[nH]c(C)c2c(=N)n1-c1cc(Cl)ccc1C)C(=O)N1CCCC1 (centres undefined)	0	14	-18	0
SMILES	FBW7 activator	MITF inh	TEAD-YAP inh	GPR151 activ
CNC(=O)CCCc1nnc2n(CCC(C)C)c(=O)c3sccc3n12	0	13	3	-2
O=C(/C=C/c1ccc(Br)cc1)Nc1ccccn1	0	11	35*	-7
O=C(CSc1nnnn1C1CCCC1)N1CCOCC1	0	-6	-28	0
COc1cccc(C2C3=C(NCCN=C3c3ccc(Cl)cc3)C(=O)N2c2ccccc2)c1 (centres undefined)	0	6	58*	1
Cc1nn(C)c(C)c1-c1nc(NCCN2CCOCC2)c2ncn(-c3ccsc3)c2n1	0	10	38*	-2
CC(=O)Oc1ccc(-c2ccc(C(=O)OCC(=O)OC(C)(C)C)cc2)cc1	0	15	7	0
COc1ccccc1/C=C1/SC(=S)N(CCCCCC(=O)O)C1=O	0	2	58*	-1
COc1cc(/C=C2/C(=O)NN(c3ccc(Br)cc3)C2=O)cc(Cl)c1O	0	-12	-6	-2
O=C(NCC1CCCN(Cc2cccnc2)C1)c1cccc2ccccc12 (centres undefined)	0	1	0	1
CN1C(=O)c2ccccc2CC1(C)C	0	10	-1	0
O=C(/C=C/c1ccc(Br)cc1)Nc1ccc([N+](=O)[O-])cc1	0	16	9	-1
COc1ccc(C2=NN(C(=O)c3cc(OC)c(OC)c(OC)c3)C(c3ccc(F)cc3)C2)cc1OC (centres undefined)	0	-7	50*	1
CC1=NNC(=O)C1CCc1ccncc1 (centres undefined)	1	23	11	-1
O=C1CCCN1CCCNc1nc(N2CCCC2CO)nc2c1ncn2-c1ccccc1 (centres undefined)	0	5	47*	0
Cc1ccc(N2CCN(C(=O)CC(C)(C)CC3=NS(=O)(=O)c4ccccc4N3)CC2)c(C)c1	0	7	47*	0
CCCCCCc1ccc(C2=N/C(=C\c3ccccc3)C(=O)O2)cc1	0	10	9	0
O=C(O)CCCN1C(=O)/C(=C/c2ccccc2F)SC1=S	0	12	54*	2
Cc1ncn(-c2ccc(Nc3cc(-c4cnn(CCc5ccccc5)c4-c4ccc(F)cc4)ccn3)cc2)n1	0	24	34*	0
CCc1ccc(C2=CC(c3ccc(OC)c(OC)c3OC)n3ncnc3N2)cc1 (centres undefined)	0	5	47*	0
COc1ccccc1NC(=O)CN(C)S(=O)(=O)c1ccccc1	0	-30	1	0
CCN(CC)c1ccc(/C=C2/C(=O)N(c3ccccc3)N=C2C)cc1	-2	68*	11	-1
COc1cc(C(=O)Nc2ccccc2C(=O)NCCc2ccccc2)cc(OC)c1OC	0	-8	39*	0
Cc1cc(/C=C2/C(=N)N3C(=NC2=O)SN=C3S(C)(=O)=O)c(C)n1-c1ccccc1F	1	15	3	-1
Cc1ccc(N(C(C)C(=O)NCc2cccnc2)S(C)(=O)=O)cc1 (centres undefined)	0	-12	5	1
COc1ccc(OCC2c3cc(OC)c(OC)cc3CCN2C(=O)/C=C/c2cc(OC)c(OC)c(OC)c2)cc1 (centres undefined)	0	-4	29	-1
CCCC(=O)N1CCN(c2ccc(NC(=O)c3ccc(Br)o3)cc2)CC1	0	2	60*	-2
